In PubChem BioAssay (Tox21):
Results filed as inconclusive are left out. A call without a number means that no potency is given here. Active and inactive are the calls of the source. Unless noted, the call rests on the fitted dose curve.

Assay: qHTS assay for small molecule agonists of the antioxidant response element (ARE) signaling pathway (AID 743202; active means well fitted activation curve with a large enough effect in the signal ratio in the repeat runs, not every such curve was filed as active; the % refers to the signal ratio)
Settings: HepG2 ARE-bla reporter, beta-lactamase FRET, 16 h; series mostly up to 73.3 µM
In short: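 Beta-lactamase reporter activity, read as fluorescence intensity, reflects ARE/Nrf2 pathway induction in HepG2 cells after 16 h compound exposure at 37 C; substrate loading was 2 h at room temperature.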
Potency means the concentration at half of the fitted maximal effect.

Row | SMILES | Potency
1 | NC1=NC(=O)C(c2ccccc2)O1 (stereo unspecified) | inactive
2 | COP(=S)(OC)Oc1ccc(S(N)(=O)=O)cc1 | inactive
3 | ClCCCN1CCN(c2cccc(Cl)c2)CC1 | 6.68 µM (active)
4 | CC1=C(C(=O)O)N2C(=O)[C@@H](N)[C@H]2SC1 | inactive
5 | CCC#N | inactive
6 | CCC(=O)C(CCN(C)C)(c1ccccc1)c1ccccc1 | inactive
7 | CC(C=O)Cc1ccc2c(c1)OCO2 (stereo unspecified) | inactive
8 | CN1C[C@@H](NS(=O)(=O)N(C)C)C[C@@H]2c3cccc4c3c(cn4C)C[C@H]21 | inactive
9 | c1ccc(N2CCNCC2)cc1 | inactive
10 | CCN(CC)CCOC(=O)C(C)(c1ccccc1)c1ccccc1 | inactive
11 | CCOC(=O)C1(c2ccccc2)CCN(CCc2ccc(N)cc2)CC1 | inactive
12 | CC(C(=O)c1ccccc1)N(C)C (stereo unspecified) | inactive
13 | CC(C)(C)NCC(O)c1cc(Cl)c(N)c(Cl)c1 (stereo unspecified) | inactive
14 | Fc1ccc(C2(Cn3cncn3)OC2c2ccccc2Cl)cc1 (stereo unspecified) | inactive
15 | COCC(=O)N(c1c(C)cccc1C)N1CCOC1=O | inactive
16 | O=C(CCN1CC1)OCC(CO)(COC(=O)CCN1CC1)COC(=O)CCN1CC1 | inactive
17 | COC(=O)COc1ccc(Cl)cc1Cl | inactive
18 | Fc1cc(Br)ccc1CBr | inactive
19 | CCNc1nc(NC(C)C)nc(OC)n1 | inactive
20 | O=C1OC(CCN2CCCCC2)OC1(c1ccccc1)c1ccccc1 (stereo unspecified) | 23.7 µM (active)
21 | O=C(NCO)NCO | inactive

Assay: qHTS assay for small molecule agonists of the antioxidant response element (ARE) signaling pathway - cell viability counter screen (AID 743203); further: nearly all actives have a fitted effect of over 55% in size
Settings: ARE-bla HepG2 viability, CellTiter-Glo luminescence, 16 h; series mostly up to 73.3 µM
In short: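 Cytotoxicity was tested in parallel with the ARE reporter screen. ARE-bla HepG2 cells were exposed to compounds for 16 hrs, and viability was taken from CellTiter-Glo luminescence.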

Row | SMILES | Potency
22 | C[C@]12CC[C@H]3[C@@H](CCC4=CC(=O)CC[C@@]43C)[C@@H]1CC[C@@H]2C(=O)O | inactive
23 | COP(=S)(OC)Oc1ccc(S(N)(=O)=O)cc1 | inactive
24 | ClCCCN1CCN(c2cccc(Cl)c2)CC1 | inactive
25 | CC1=C(C(=O)O)N2C(=O)[C@@H](N)[C@H]2SC1 | inactive
26 | CC1(C(=O)Nc2ccc(O)c(Cl)c2Cl)CCCCC1 | inactive
27 | CCC(=O)C(CCN(C)C)(c1ccccc1)c1ccccc1 | inactive
28 | CC(C=O)Cc1ccc2c(c1)OCO2 (stereo unspecified) | inactive
29 | CN1CCC(N(Cc2ccccc2)c2ccccc2)CC1 | inactive
30 | Clc1ccccc1N1CCNCC1 | inactive
31 | CC(C(O)c1ccccc1)N(C)C/C=C/c1ccccc1 (stereo unspecified) | inactive
32 | CN1C[C@@H](NS(=O)(=O)N(C)C)C[C@@H]2c3cccc4c3c(cn4C)C[C@H]21 | inactive
33 | CC1CCC(=O)O1 (stereo unspecified) | inactive
34 | COc1cccc(C(=O)NN(C(=O)c2cc(C)cc(C)c2)C(C)(C)C)c1C | inactive
35 | c1ccc(N2CCNCC2)cc1 | inactive
36 | O=S(=O)(O)C(F)(F)C(F)(F)C(F)(F)C(F)(F)C(F)(F)C(F)(F)F | inactive
37 | CCOC(=O)C(c1c(O)c2ccccc2oc1=O)c1c(O)c2ccccc2oc1=O | inactive
38 | CCOC(=O)C1(c2ccccc2)CCN(CCc2ccc(N)cc2)CC1 | inactive
39 | CC(C(=O)c1ccccc1)N(C)C (stereo unspecified) | inactive
40 | CC(C)(C)NCC(O)c1cc(Cl)c(N)c(Cl)c1 (stereo unspecified) | inactive
41 | COc1cccc2c1cc([N+](=O)[O-])c1c(C(=O)O)cc3c(c12)OCO3 | 17.2 µM (active)
42 | Fc1ccc(C2(Cn3cncn3)OC2c2ccccc2Cl)cc1 (stereo unspecified) | inactive
43 | O=[N+]([O-])c1cc(Cl)c(Cl)c(Cl)c1 | inactive
44 | COCC(=O)N(c1c(C)cccc1C)N1CCOC1=O | inactive
45 | O=C(CCN1CC1)OCC(CO)(COC(=O)CCN1CC1)COC(=O)CCN1CC1 | inactive
46 | COC(=O)COc1ccc(Cl)cc1Cl | inactive
47 | Fc1cc(Br)ccc1CBr | inactive
48 | CCNc1nc(NC(C)C)nc(OC)n1 | inactive
49 | Nc1c(Br)cc([N+](=O)[O-])cc1[N+](=O)[O-] | inactive
50 | O=C1OC(CCN2CCCCC2)OC1(c1ccccc1)c1ccccc1 (stereo unspecified) | inactive
51 | O=C1CN2CCOC2(c2ccccc2Cl)c2cc(Cl)ccc2N1 (stereo unspecified) | inactive

Assay: qHTS assay for small molecule activators of the heat shock response signaling pathway - cell viability counter screen (AID 743209; active means well fitted cell-killing curve with a large enough effect in the repeat runs; further: nearly all actives have a fitted effect of over 50% in size)
Settings: HSE-bla HeLa viability, CellTiter-Glo luminescence, 5 h; series mostly up to 62.6 µM
In short: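 Cytotoxicity counter screen run in parallel with the HSE beta-lactamase reporter, using the same wells. HeLa HSE-bla cells received compound for 5 h at 37 C; ATP-based CellTiter-Glo luminescence was measured after 30 min at room temperature.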

Row | SMILES | Potency
52 | NC1=NC(=O)C(c2ccccc2)O1 (stereo unspecified) | inactive
53 | C[C@]12CC[C@H]3[C@@H](CCC4=CC(=O)CC[C@@]43C)[C@@H]1CC[C@@H]2C(=O)O | inactive
54 | COP(=S)(OC)Oc1ccc(S(N)(=O)=O)cc1 | inactive
55 | ClCCCN1CCN(c2cccc(Cl)c2)CC1 | inactive
56 | CC1=C(C(=O)O)N2C(=O)[C@@H](N)[C@H]2SC1 | inactive
57 | CC1(C(=O)Nc2ccc(O)c(Cl)c2Cl)CCCCC1 | inactive
58 | CCC#N | inactive
59 | CC(C=O)Cc1ccc2c(c1)OCO2 (stereo unspecified) | inactive
60 | CN1CCC(N(Cc2ccccc2)c2ccccc2)CC1 | inactive
61 | CC(C(O)c1ccccc1)N(C)C/C=C/c1ccccc1 (stereo unspecified) | inactive
62 | CC1CCC(=O)O1 (stereo unspecified) | inactive
63 | Cc1coc2c1CCC(C)C2 (stereo unspecified) | inactive
64 | COc1cccc(C(=O)NN(C(=O)c2cc(C)cc(C)c2)C(C)(C)C)c1C | inactive
65 | O=S(=O)(O)C(F)(F)C(F)(F)C(F)(F)C(F)(F)C(F)(F)C(F)(F)F | inactive
66 | CCN(CC)CCOC(=O)C(C)(c1ccccc1)c1ccccc1 | inactive
67 | CC1COC2(c3ccccc3Cl)c3cc(Cl)ccc3NC(=O)CN12 (stereo unspecified) | inactive
68 | CCOC(=O)C1(c2ccccc2)CCN(CCc2ccc(N)cc2)CC1 | inactive
69 | CC(C(=O)c1ccccc1)N(C)C (stereo unspecified) | inactive
70 | CC(C)(C)NCC(O)c1cc(Cl)c(N)c(Cl)c1 (stereo unspecified) | inactive
71 | COc1cccc2c1cc([N+](=O)[O-])c1c(C(=O)O)cc3c(c12)OCO3 | 3.89 µM (active)
72 | Fc1ccc(C2(Cn3cncn3)OC2c2ccccc2Cl)cc1 (stereo unspecified) | inactive
73 | COCC(=O)N(c1c(C)cccc1C)N1CCOC1=O | inactive
74 | O=C(CCN1CC1)OCC(CO)(COC(=O)CCN1CC1)COC(=O)CCN1CC1 | inactive
75 | COC(=O)COc1ccc(Cl)cc1Cl | inactive
76 | Fc1cc(Br)ccc1CBr | inactive
77 | CCNc1nc(NC(C)C)nc(OC)n1 | inactive
78 | CCOP(=S)(Oc1cnc(C(C)(C)C)nc1)OC(C)C (stereo unspecified) | inactive
79 | Nc1c(Br)cc([N+](=O)[O-])cc1[N+](=O)[O-] | inactive
80 | O=C(NCO)NCO | inactive
81 | O=C1CN2CCOC2(c2ccccc2Cl)c2cc(Cl)ccc2N1 (stereo unspecified) | inactive
